Structures are written as SMILES. Values joined by “and” are separate entries in the source; they are usually repeats but may differ in a detail not shown here. Identical values can stand only once. A structure can be active in one record and inactive in another. Active and inactive are the calls of the source. The calls were made as follows: active = hit-call score of the fitted dose curve at least 0.9, where 1 is the maximum; inactive = score below 0.9.

For orientation: AC50 means the midpoint of the concentration-response curve, whichever way the signal moves.

Assay [1] is described as follows: ATG_NFI_CIS: Attagene CIS-FACTORIAL HepG2 Assay for human Nuclear Factor I (NFI) (AID 2282989). The note with it: HepG2 cis-regulatory reporter, NFI response element transcription; actives raise or lower the signal. The gist of the method: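 Reporter transcription driven by endogenous transcription factors in HepG2 cells; 24 h treatment. Quantitation by labelled RT-PCR fragments on capillary electrophoresis, gain- or loss-of-signal relative to DMSO.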

Assay [2] has as its target Myc proto-oncogene protein (Homo sapiens) (UniProt P01106). Put plainly: ATG_Myc_CIS: Attagene CIS-FACTORIAL HepG2 Assay for human Myelocytomatosis (Myc) Proto-Oncogene Transcription Factor (AID 2282990). The note with it: HepG2, Attagene cis-reporter transcription factor activity; actives raise or lower the signal. In short, it runs like this: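 Cells of the HepG2 human liver line bear multiple cis-driven reporter transcription units. Reporter mRNA after 24 h exposure is reverse-transcribed, amplified, labelled and resolved by capillary electrophoresis, with gain- or loss-of-signal fitting relative to DMSO.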

A short description of assay [3]: ATG_NF_kB_CIS: Attagene CIS-FACTORIAL HepG2 Assay for human Nuclear Factor Kappa B (NF-kB) (AID 2282991). As to conditions: HepG2 Attagene cis-factorial NF-kB reporter mRNA; actives raise or lower the signal. The gist of the method: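 Readout is reporter transcript level, gain or loss versus DMSO, measured 24 h post-dose via RT-PCR, fluorescent labelling and capillary electrophoresis. Human HepG2 liver cells carried transiently transfected CIS reporter constructs reflecting endogenous factors.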

Assay [4] is described as follows: ATG_NRF2_ARE_CIS: Attagene CIS-FACTORIAL HepG2 Assay for human Nuclear Factor Erythroid 2 Related Factor 2 (NFR2) response to Antioxidant Response Elements (ARE) (AID 2282992). As to conditions: HepG2 Attagene ARE/NRF2 reporter, transcription factor activity; actives raise or lower the signal. The gist of the method: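 HepG2 cells transiently transfected with multiplexed cis-element reporter constructs, 24 h after chemical dosing; reporter mRNA quantified by RT-PCR, fluorescent primer extension, HpaI digestion and capillary electrophoresis. Bidirectional fit relative to DMSO.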

A short description of assay [5]: ATG_Oct_MLP_CIS: Attagene CIS-FACTORIAL HepG2 Assay for human Octamer-Binding Transcription Factor (Oct) (AID 2282993). As to conditions: HepG2 Attagene cis-factorial Oct reporter, mRNA; actives raise or lower the signal. In short, it runs like this:
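Transfected HepG2 cells, 24 h treatment. Reporter mRNA quantified by RT-PCR–capillary electrophoresis; bidirectional fitting against DMSO.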

Assay [6] is described as follows: BSK_3C_TissueFactor: BioMAP Diversity Plus: 3C Assay for Tissue Factor Biomarker Activity (AID 2282997). The note with it: BioMAP 3C HUVEC, tissue factor biomarker readout; actives raise or lower the signal. The gist of the method: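 Primary human umbilical vein endothelial cells in the 3C system were exposed to test chemical for 24 h, then Tissue Factor measured by ELISA. Activity was fitted bidirectionally against DMSO as negative control and baseline.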

A short description of assay [7]: BSK_3C_uPAR: BioMAP Diversity Plus: 3C Assay for Urokinase-type plasminogen activator receptor (uPAR) Biomarker Activity (AID 2282998). As to conditions: BioMAP 3C HUVEC, uPAR biomarker ELISA; actives raise or lower the signal. In short, it runs like this:
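Readout: ELISA for surface uPAR. System: human umbilical vein endothelial primary cells, 24 h after chemical exposure. Analysis: bidirectional fit, DMSO baseline.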
(In an ELISA, binding on a coated surface is turned into a signal by an enzyme label.)

Assay [8] can be described thus: BSK_3C_VCAM1: BioMAP Diversity Plus: 3C Assay for Vascular cell adhesion molecule 1 (VCAM1) Biomarker Activity (AID 2282999). The note with it: BioMAP 3C HUVEC, VCAM1 ELISA, cytokine-stimulated; actives raise or lower the signal. In short, it runs like this:
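Endothelial cells from human umbilical vein are treated with test chemical. At 24 h, VCAM-1 is measured by ELISA, and responses in either direction are fitted relative to DMSO.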

Assay [9] can be described thus: BSK_4H_Eotaxin3: BioMAP Diversity Plus: 4H Assay for Eotaxin 3 Biomarker Activity (AID 2283000).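 As to outcome: CCL26 protein level quantified by ELISA in parallel with SRB cytotoxicity check.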 The note with it: primary human endothelial cells (HUVEC); actives raise or lower the signal. The gist of the method:
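HUVEC, 24 h post-dose, ELISA for Eotaxin-3/CCL26. Gain or loss of signal fitted bidirectionally vs DMSO baseline.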

Assay [10] addresses Cellular tumor antigen p53 (Homo sapiens) (UniProt P04637). Put plainly: ATG_p53_CIS: Attagene CIS-FACTORIAL HepG2 Assay for human p53 Transcription Factor (AID 2282994). The note with it: HepG2 p53 cis-element reporter, Attagene mRNA; actives raise or lower the signal. In short, it runs like this: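 HepG2 cells transiently transfected with cis-regulated multiple reporter transcription units, dosed 24 h. Reporter mRNA measured by RT-PCR, 6-FAM primer extension, HpaI digestion and capillary electrophoresis; bidirectional fit relative to DMSO.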

Sequence of Myc proto-oncogene protein (Homo sapiens) (P01106 whole entry, looked up): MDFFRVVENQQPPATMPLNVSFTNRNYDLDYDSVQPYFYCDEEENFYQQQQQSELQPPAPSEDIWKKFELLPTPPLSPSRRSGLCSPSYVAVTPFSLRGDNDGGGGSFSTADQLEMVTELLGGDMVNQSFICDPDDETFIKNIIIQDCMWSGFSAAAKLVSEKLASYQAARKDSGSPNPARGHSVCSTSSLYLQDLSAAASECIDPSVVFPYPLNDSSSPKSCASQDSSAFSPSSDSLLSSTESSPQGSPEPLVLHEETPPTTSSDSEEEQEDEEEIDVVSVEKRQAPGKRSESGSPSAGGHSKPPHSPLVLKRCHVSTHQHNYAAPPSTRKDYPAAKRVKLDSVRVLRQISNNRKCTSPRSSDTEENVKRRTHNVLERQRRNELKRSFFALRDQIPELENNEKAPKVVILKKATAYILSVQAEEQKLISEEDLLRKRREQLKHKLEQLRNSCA
Sequence of Cellular tumor antigen p53 (Homo sapiens) (P04637 whole entry, looked up): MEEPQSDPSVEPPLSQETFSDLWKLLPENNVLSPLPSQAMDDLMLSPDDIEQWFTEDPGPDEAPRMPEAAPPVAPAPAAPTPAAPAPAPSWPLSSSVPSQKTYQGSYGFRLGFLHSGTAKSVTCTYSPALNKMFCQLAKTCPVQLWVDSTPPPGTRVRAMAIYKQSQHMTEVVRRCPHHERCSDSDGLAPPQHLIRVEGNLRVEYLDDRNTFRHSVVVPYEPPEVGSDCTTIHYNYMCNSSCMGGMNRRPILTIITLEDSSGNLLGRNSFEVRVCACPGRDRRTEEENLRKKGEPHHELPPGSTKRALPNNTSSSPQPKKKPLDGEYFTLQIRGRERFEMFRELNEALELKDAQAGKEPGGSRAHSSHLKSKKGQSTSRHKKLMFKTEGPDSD

Turning to `COc1cc2c(c(OC)c1OC)-c1ccc(OC)c(=O)cc1[C@@H](NC(C)=O)CC2`, the compound was called inactive in assay [1], in assay [2], in [3], in assay [4], in assay [5] and in [6]. The AC50 in assay [7] is 0.149 µM (active); in [8], 404 nM (active); in [9], 148 nM (active).

Take `CCCC(CCC)C(=O)O`: the compound was classed as inactive in assay [1], in assay [2], in [3], in assay [4], in [5] and in assay [6]. Further, the outcome in [7], in [8] and in [9] was inactive.

`C[C@@H](Oc1ccc(CNC(=O)c2cccnc2Oc2ccc3c(c2)OCO3)c(F)c1)C(=O)O`: the result in [1], in assay [2], in assay [3], in assay [4], in assay [5] and in assay [6] was inactive. The outcome in assay [7], in [8] and in [9] was inactive.

With `Cc1nc(-c2ccccn2)ncc1C(=O)Nn1cc(C)c2cc(F)ccc21`, the call in assay [1], in assay [2], in [3], in [4], in assay [5] and in assay [6] was inactive. In addition, the result in assay [8] and in [9] was inactive. The AC50 in [7] was 20 µM (active).

Regarding `FC(F)(F)COC(OCC(F)(F)F)OCC(F)(F)F`, the result in [1], in [2], in assay [3], in assay [4], in assay [5] and in assay [10] was inactive. The outcome in assay [6], in assay [7], in [8] and in assay [9] was inactive.

Turning to `c1ccc2c(c1)-c1cccc3c1c-2cc1ccccc13`, the compound was called inactive in assay [1], in assay [2], in [3], in assay [5], in [6] and in [7]. The result in assay [8] was inactive. Besides, the AC50 is 204 nM (active) and 29.8 µM (active) in assay [4]; 148 nM (active) in [9].

In the case of `OC[C@H]1O[C@@](CO)(O[C@H]2O[C@H](CO)[C@@H](O)[C@H](O)[C@H]2O)[C@@H](O)[C@@H]1O`, the call in assay [1], in assay [2], in assay [3], in assay [5], in [6] and in [7] was inactive. The result in [8] and in [9] was inactive. For the same compound, the AC50 in assay [4] was 58.6 µM (active).

With `NC(N)=O`, the outcome in [1], in assay [2], in [3], in assay [4], in assay [5] and in assay [6] was inactive. The result in [7], in [8] and in assay [9] was inactive.

For `O=C(O)[C@H](O)[C@@H](O)C(=O)O`, the call in [1], in [2], in assay [3], in assay [4], in [5] and in assay [6] was inactive. Further, the result in assay [7], in assay [8] and in assay [9] was inactive.

In the case of `CC(C)CCCCCCOC(=O)C1CCCCC1C(=O)OCCCCCCC(C)C` (stereo not given), the call in assay [1], in assay [2], in [3], in [4], in assay [5] and in [6] was inactive. The outcome in assay [7], in assay [8] and in [9] was inactive.

On to `Cc1ccc(S(=O)(=O)NC(=O)NN2CCCCCC2)cc1`, for which the result in assay [1], in assay [2], in assay [3], in assay [4], in assay [5] and in assay [6] was inactive. Besides, the result in [7], in assay [8] and in assay [9] was inactive.

`OCc1ccccc1`: the compound was called inactive in assay [1], in assay [2], in assay [3], in assay [4], in [5] and in assay [6]. The result in assay [7], in assay [8] and in assay [9] was inactive.

`O=S(=O)(O)CCC(F)(F)C(F)(F)C(F)(F)C(F)(F)C(F)(F)C(F)(F)F`: the compound was classed as inactive in assay [1], in assay [2], in assay [3], in assay [4], in assay [5] and in assay [10]. In addition, the result in assay [6], in assay [7], in assay [8] and in assay [9] was inactive.

Regarding `CCCCCCCC/C=C\CCCCCCCC(=O)OC[C@@H](O)[C@H]1OC[C@H](O)[C@H]1O`, the compound was classed as inactive in [1], in assay [2], in assay [3], in [4], in [5] and in assay [10]. The result in [6], in [7], in assay [8] and in assay [9] was inactive.

On to `CC(=O)c1ccccc1`, for which the call in assay [1], in assay [2], in [3], in [4], in [5] and in [10] was inactive. For the same compound, the outcome in assay [6], in assay [7], in assay [8] and in assay [9] was inactive.

With `CCCCCOC(C)=O`, the compound was called inactive in [1], in assay [2], in assay [3], in assay [4], in assay [5] and in assay [6]. The outcome in assay [7], in assay [8] and in [9] was inactive.

Regarding `CNC(C)=O`, the compound was classed as inactive in [1], in [2], in assay [4], in assay [5], in [6] and in assay [7]. For the same compound, the result in assay [8] and in [9] was inactive.

For `CCOc1ccc2[nH]cc(C(=O)NCc3ccccc3)c(=O)c2n1`, the outcome in assay [1], in [2], in [5], in assay [6], in [7] and in assay [8] was inactive. Moreover, the outcome in assay [9] was inactive. Besides, in assay [4], the AC50 is 9.32 µM (active).

In the case of `C[C@]12C=CC(=O)C=C1CC[C@H]1[C@@H]3C[C@@H](O)[C@](O)(C(=O)CO)[C@@]3(C)C[C@H](O)[C@@]12F`, the call in assay [1], in assay [2], in assay [4], in assay [5], in assay [10] and in [6] was inactive. For the same compound, the outcome in [7], in [8] and in assay [9] was inactive.

As to `OCC(CO)(CO)CO`, the compound was called inactive in assay [1], in assay [2], in [4], in [5], in [6] and in assay [7]. Further, the outcome in [8] and in assay [9] was inactive. Moreover, the AC50 in assay [4] was 141 µM (active).

`OCCNCCO`: the call in assay [1], in assay [2], in assay [4], in assay [5], in assay [6] and in assay [7] was inactive. Further, the outcome in assay [8] and in assay [9] was inactive.

The record behind these values is PubChem BioAssay (EPA / NIEHS).
